# From PubChem BioAssay (EPA / NIEHS)
# Records with an inconclusive call do not appear. Active and inactive are the calls of the source. Rule for the calls: active = hit-call score of the fitted dose curve at least 0.9, where 1 is the maximum; inconclusive = response in the unintended direction; inactive = score below 0.9.
# Biological target: Cellular tumor antigen p53 (Homo sapiens) (UniProt P04637)
# Assay: TOX21_p53_BLA_p3_ratio: Tox21 HCT-116 p53 Agonism Beta-lactamase Assay, Ratio, Phase 3 (AID 2283596)
# How it was run: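 Cells were seeded at 4000/well, rested 5 h at 37C, then dosed with DMSO compound solutions (217-fold dilution) for 16 h. CCF4-AM substrate was loaded for 2 h at room temperature, and the 460/530 nm emission ratio was fitted for gain of signal versus DMSO.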
# Cellular tumor antigen p53 (Homo sapiens), sequence (P04637 whole entry, looked up): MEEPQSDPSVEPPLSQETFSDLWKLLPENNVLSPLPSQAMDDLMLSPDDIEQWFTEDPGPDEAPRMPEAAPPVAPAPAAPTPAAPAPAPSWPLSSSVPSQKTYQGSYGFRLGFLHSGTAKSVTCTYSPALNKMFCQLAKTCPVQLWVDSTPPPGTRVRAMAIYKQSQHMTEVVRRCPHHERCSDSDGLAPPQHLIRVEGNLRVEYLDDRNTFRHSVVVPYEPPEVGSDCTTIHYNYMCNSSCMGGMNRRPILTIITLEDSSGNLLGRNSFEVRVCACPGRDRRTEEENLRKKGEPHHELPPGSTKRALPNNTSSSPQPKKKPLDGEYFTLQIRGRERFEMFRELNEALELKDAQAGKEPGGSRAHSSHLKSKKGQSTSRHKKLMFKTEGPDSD
Structure (SMILES),AC50,outcome
CCCCc1oc2ccc(NS(C)(=O)=O)cc2c1C(=O)c1ccc(OCCCN(CCCC)CCCC)cc1,43.7 µM (active),
Cc1ccc2nc(N)[nH]c(=O)c2c1Sc1ccncc1,3.22 µM (active),
CON=C(C(=O)N[C@@H]1C(=O)N2C(C(=O)O)=C(COC(N)=O)CS[C@H]12)c1ccco1,,inactive
CC1(C)S[C@@H]2[C@H](NC(=O)Cc3ccccc3)C(=O)N2[C@H]1C(=O)O (tested in a mixture with another compound),,inactive
O=S(=O)(O)c1ccc(O)cc1,,inactive
CNc1ccc(O)cc1,,inactive
O=[N+]([O-])c1c(Cl)cccc1-c1c[nH]cc1Cl,23.6 µM (active),
CC(C)NCC1CCc2cc(CO)c([N+](=O)[O-])cc2N1 (stereo not given),,inactive
CC(C)(C)OC(=O)N1C[C@@H](F)C[C@H]1C(=O)O,,inactive
N#CCc1cccc(C(F)(F)F)c1,,inactive
COc1cc(C(=O)OCCCN2CCCN(CCCOC(=O)c3cc(OC)c(OC)c(OC)c3)CC2)cc(OC)c1OC,,inactive
CC[C@@]1([C@@H]2O[C@@H]([C@H]3O[C@@](O)(CO)[C@H](C)C[C@@H]3C)C[C@@H]2C)CC[C@H]([C@]2(C)CC[C@]3(C[C@H](O)[C@@H](C)[C@@H]([C@@H](C)[C@@H](OC)[C@H](C)C(=O)O)O3)O2)O1 (stereo in doubt),,inactive
CC(C)(C#N)Nc1nc(Cl)nc(NC2CC2)n1,,inactive
Oc1c(Cl)cc(Cl)c2cccnc12,7.23 µM (active),
O=C(O)CCC(=O)C(=O)O,,inactive
CCCCCCCC(=O)CC[C@@H]1[C@@H](C/C=C\CCCC(=O)OC(C)C)[C@@H](O)C[C@H]1O,,inactive
CO[C@@H]1[C@@H](O[C@@H]2O[C@H](C)[C@@H](O[C@H]3C[C@@](C)(O)[C@@H](OC(=O)CC(C)C)[C@H](C)O3)[C@H](N(C)C)[C@H]2O)[C@@H](CC=O)C[C@@H](C)C(=O)/C=C/C2OC2C[C@@H](C)OC(=O)C[C@H]1OC(C)=O (stereo not given in full),,inactive
O=C(NCC1CCCCN1)c1cc(OCC(F)(F)F)ccc1OCC(F)(F)F (stereo not given),,inactive
O=C(Oc1cccc2cccnc12)c1ccccc1,,inactive
COc1cc(C=C2CCCC(=Cc3ccc(O)c(OC)c3)C2=O)ccc1O,,inactive

Structure (SMILES),AC50,outcome
CCCOc1ccc(C(=O)OCCN(CC)CC)cc1N,,inactive
CC(C)(C)C(=O)O,,inactive
O=C(CCS)OCC(COC(=O)CCS)(COC(=O)CCS)COC(=O)CCS,15.7 µM (active),
Cc1ccc(S(=O)(=O)NC(=O)NC2CCCCCCC2)cc1,,inactive
Cc1cccc(C)c1OCC(=O)N[C@@H](Cc1ccccc1)[C@@H](O)C[C@H](Cc1ccccc1)NC(=O)[C@H](C(C)C)N1CCCNC1=O,,inactive
CCCCCCCCCCCC[n+]1ccc2ccccc2c1,15 µM (active),
Cc1ccccn1,,inactive
Cc1cc(O)c(C(C)(C)C)cc1Sc1cc(C(C)(C)C)c(O)cc1C,33.4 µM (active),
CCCC(C(=O)OCCN(CC)CC)(c1ccccc1)c1ccccc1,,inactive
CCCCCCCCCCCCCCCCCCNC(=O)OC1CCN(C(=O)OC[C@H](COC(=O)N(Cc2cccc[n+]2CC)C(=O)c2ccccc2OC)OC)CC1,,inactive
CCCCCCCCCCCCCCC(=O)O,,inactive
CC(C)(O)c1ccccc1CC[C@@H](SCC1(CC(=O)O)CC1)c1cccc(/C=C/c2ccc3ccc(Cl)cc3n2)c1,33.8 µM (active),
CO[C@@]12[C@H](COC(N)=O)C3=C(C(=O)C(C)=C(N)C3=O)N1C[C@@H]1N[C@@H]12,3.24 µM (active),
CC(C)OC(=O)OCOP(=O)(CO[C@H](C)Cn1cnc2c(N)ncnc21)OCOC(=O)OC(C)C,,inactive
CSc1ccc2c(c1)C(N1CCN(C)CC1)Cc1ccccc1S2 (stereo not given),,inactive
Oc1c(Br)cc(Br)c2cccnc12,,inactive
OCCN1CCN(CC/C=C2/c3ccccc3Sc3ccc(C(F)(F)F)cc32)CC1,,inactive
CC(=O)Oc1ccc(C2(c3ccc(OC(C)=O)cc3)Oc3ccccc3NC2=O)cc1,,inactive
O=C(O)c1ccc(-n2nc(-c3ccccc3O)nc2-c2ccccc2O)cc1,,inactive
CN1CC(=O)N/C1=N/C(=O)Nc1cccc(Cl)c1,,inactive

# Tested on: not listed separately
# Assay: TOX21_p53_BLA_p4_viability: Viability Assessment in the Tox21 HCT-116 p53 Agonism Beta-lactamase Assay, Phase 4 (AID 2283597);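 note: hits lower the luminescence signal meaning cytotoxicity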
# How it was run: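 Viability is taken as cellular ATP: after 16 h compound exposure of HCT116 cells and a 2 h room-temperature CCF4-AM substrate step, CellTiter-Glo reagent is added and luminescence is measured 30 min later.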
Structure (SMILES),AC50,outcome
CCCCc1oc2ccc(NS(C)(=O)=O)cc2c1C(=O)c1ccc(OCCCN(CCCC)CCCC)cc1,23.7 µM (active),
Cc1ccc2nc(N)[nH]c(=O)c2c1Sc1ccncc1,,inactive
CON=C(C(=O)N[C@@H]1C(=O)N2C(C(=O)O)=C(COC(N)=O)CS[C@H]12)c1ccco1,,inactive
CC1(C)S[C@@H]2[C@H](NC(=O)Cc3ccccc3)C(=O)N2[C@H]1C(=O)O (tested in a mixture with another compound),,inactive
O=S(=O)(O)c1ccc(O)cc1,,inactive
CNc1ccc(O)cc1,,inactive
O=[N+]([O-])c1c(Cl)cccc1-c1c[nH]cc1Cl,36.3 µM (active),
CC(C)NCC1CCc2cc(CO)c([N+](=O)[O-])cc2N1 (stereo not given),,inactive
CC(C)(C)OC(=O)N1C[C@@H](F)C[C@H]1C(=O)O,,inactive
N#CCc1cccc(C(F)(F)F)c1,,inactive
COc1cc(C(=O)OCCCN2CCCN(CCCOC(=O)c3cc(OC)c(OC)c(OC)c3)CC2)cc(OC)c1OC,,inactive
CC[C@@]1([C@@H]2O[C@@H]([C@H]3O[C@@](O)(CO)[C@H](C)C[C@@H]3C)C[C@@H]2C)CC[C@H]([C@]2(C)CC[C@]3(C[C@H](O)[C@@H](C)[C@@H]([C@@H](C)[C@@H](OC)[C@H](C)C(=O)O)O3)O2)O1 (stereo in doubt),,inactive
CC(C)(C#N)Nc1nc(Cl)nc(NC2CC2)n1,,inactive
Oc1c(Cl)cc(Cl)c2cccnc12,7.77 µM (active),
O=C(O)CCC(=O)C(=O)O,,inactive
CCCCCCCC(=O)CC[C@@H]1[C@@H](C/C=C\CCCC(=O)OC(C)C)[C@@H](O)C[C@H]1O,23 µM (active),
CO[C@@H]1[C@@H](O[C@@H]2O[C@H](C)[C@@H](O[C@H]3C[C@@](C)(O)[C@@H](OC(=O)CC(C)C)[C@H](C)O3)[C@H](N(C)C)[C@H]2O)[C@@H](CC=O)C[C@@H](C)C(=O)/C=C/C2OC2C[C@@H](C)OC(=O)C[C@H]1OC(C)=O (stereo not given in full),,inactive
O=C(NCC1CCCCN1)c1cc(OCC(F)(F)F)ccc1OCC(F)(F)F (stereo not given),,inactive
O=C(Oc1cccc2cccnc12)c1ccccc1,,inactive
COc1cc(C=C2CCCC(=Cc3ccc(O)c(OC)c3)C2=O)ccc1O,27.8 µM (active),

Structure (SMILES),AC50,outcome
CCCOc1ccc(C(=O)OCCN(CC)CC)cc1N,,inactive
CC(C)(C)C(=O)O,,inactive
O=C(CCS)OCC(COC(=O)CCS)(COC(=O)CCS)COC(=O)CCS,,inactive
Cc1ccc(S(=O)(=O)NC(=O)NC2CCCCCCC2)cc1,,inactive
Cc1cccc(C)c1OCC(=O)N[C@@H](Cc1ccccc1)[C@@H](O)C[C@H](Cc1ccccc1)NC(=O)[C@H](C(C)C)N1CCCNC1=O,37.5 µM (active),
CCCCCCCCCCCC[n+]1ccc2ccccc2c1,23 µM (active),
Cc1ccccn1,,inactive
Cc1cc(O)c(C(C)(C)C)cc1Sc1cc(C(C)(C)C)c(O)cc1C,14.3 µM (active),
CCCC(C(=O)OCCN(CC)CC)(c1ccccc1)c1ccccc1,31.2 µM (active),
CCCCCCCCCCCCCCCCCCNC(=O)OC1CCN(C(=O)OC[C@H](COC(=O)N(Cc2cccc[n+]2CC)C(=O)c2ccccc2OC)OC)CC1,30.2 µM (active),
CCCCCCCCCCCCCCC(=O)O,,inactive
CC(C)(O)c1ccccc1CC[C@@H](SCC1(CC(=O)O)CC1)c1cccc(/C=C/c2ccc3ccc(Cl)cc3n2)c1,15.1 µM (active),
CO[C@@]12[C@H](COC(N)=O)C3=C(C(=O)C(C)=C(N)C3=O)N1C[C@@H]1N[C@@H]12,,inactive
CC(C)OC(=O)OCOP(=O)(CO[C@H](C)Cn1cnc2c(N)ncnc21)OCOC(=O)OC(C)C,,inactive
CSc1ccc2c(c1)C(N1CCN(C)CC1)Cc1ccccc1S2 (stereo not given),34.5 µM (active),
Oc1c(Br)cc(Br)c2cccnc12,7.62 µM (active),
OCCN1CCN(CC/C=C2/c3ccccc3Sc3ccc(C(F)(F)F)cc32)CC1,36.3 µM (active),
CC(=O)Oc1ccc(C2(c3ccc(OC(C)=O)cc3)Oc3ccccc3NC2=O)cc1,,inactive
O=C(O)c1ccc(-n2nc(-c3ccccc3O)nc2-c2ccccc2O)cc1,,inactive
CN1CC(=O)N/C1=N/C(=O)Nc1cccc(Cl)c1,,inactive
